Assay results published in PubChem BioAssay (NCATS).
Inconclusive results are not listed. Activity calls are given as the source filed them. Calls come from the whole dose curve; as a rule, active = well fitted curve in the direction sought with a large enough effect; inconclusive = small, poorly fitted or top-dose-only effect, or another doubt; inactive = no such curve, though single readings can be large; an effect the other way counts as inactive or inconclusive. Where a SMILES comes first, the peptide text is derived from it.

Tests used:
[1] = target: Glutathione peroxidase 1 (Homo sapiens) (UniProt P07203); assay: Primary qHTS Assay for Inhibitors of Recombinant Selenoprotein Glutathione Peroxidase 1 (GPX1) (AID 1845191); note: nearly all actives have a fitted effect of over 65% in size; for activity, negative = inhibition: % is set by controls: 0 for no effect and ±100 for the full control effect
Procedure, shortened: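 GR-coupled assay: compounds preincubated 30 min at room temperature with GPX1, then reaction started with CHP; final 10 nM GPX1, 1 mM GSH, 0.5 mM CHP, 0.5 mM NADPH, 100 nM GR, 0.01% BSA, pH 7.5 Tris buffer. NADPH fluorescence (340/450 nm) read at 0 and 15 min.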

[2] = target: Phospholipid hydroperoxide glutathione peroxidase GPX4 (Homo sapiens) (UniProt P36969); assay: Primary qHTS Assay for Inhibitors of Recombinant Selenoprotein Glutathione Peroxidase 4 (GPX4) (AID 1845192); note: nearly all actives have a fitted effect of over 65% in size; for activity change, negative = inhibition: series mostly up to about 50 µM; % is set by controls: 0 for no effect and ±100 for the full control effect
Procedure, shortened: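 GR-coupled assay: recombinant GPX4 preincubated 30 min with compound at room temperature; final 200 nM GPX4, 1 mM GSH, 0.5 mM cumene hydroperoxide, 0.5 mM NADPH, 100 nM GR, 0.01% BSA, pH 7.5 Tris. NADPH fluorescence (340/450 nm) read at 0 and 15 min.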

[3] = target: Luciferin 4-monooxygenase (Photinus pyralis) (UniProt P08659); assay: Primary firefly luciferase (FLuc) qHTS assay for identification of artifact compounds. (AID 1845220); note: nearly all actives have a fitted effect of over 60% in size;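 for activity change, negative = inhibition: series mostly up to about 54 µM; plate controls were DMSO vehicle for no effect and no enzyme for full effect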
Procedure, shortened: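 D-luciferin and ATP (10 uM each, final) in Tris acetate buffer pH 7.6 were incubated with compounds for 15 min at room temperature. The reaction was started with 10 nM Photinus pyralis luciferase and luminescence read after 5 min. Percent inhibition was fitted to a 4-parameter Hill equation.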

[4] = Primary fluorescence-based thiol-reactive (MSTI) qHTS assay for identification of artifact compounds. (AID 1845221); note: nearly all actives have a fitted effect of over 65% in size; note: potency is the fitted concentration of half-maximal effect;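 for activity change, negative = thiol reactive: series mostly up to about 54 µM; thiol-reactive compounds lower the probe fluorescence signal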
Procedure, shortened: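 MSTI probe at 4 uM final in 2% DMSO/PBS pH 7.4; compounds, 1 h at room temperature in dark. Fluorescence Ex/Em 525/598 nm, normalised to Acetyl-MSTI and MSTI, fitted to 4-parameter Hill.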

[5] = tested on: Nanoluciferase (engineered Oplophorus gracilirostris luciferase); assay: Primary Nanoluciferase (NLuc) qHTS assay for identification of artifact compounds. (AID 1845222);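 note: series mostly up to about 54 µM; 0% = DMSO and -100% = no enzyme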
Procedure, shortened: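 Diluted conditioned medium from NLuc-expressing S16 cells treated with compounds for 15 min at room temperature, then Nano-Glo substrate added; luminescence read after 5 min. Percent inhibition versus no-enzyme and DMSO controls fitted to 4-parameter Hill equation.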

Phospholipid hydroperoxide glutathione peroxidase GPX4 (Homo sapiens), sequence (P36969 whole entry, looked up): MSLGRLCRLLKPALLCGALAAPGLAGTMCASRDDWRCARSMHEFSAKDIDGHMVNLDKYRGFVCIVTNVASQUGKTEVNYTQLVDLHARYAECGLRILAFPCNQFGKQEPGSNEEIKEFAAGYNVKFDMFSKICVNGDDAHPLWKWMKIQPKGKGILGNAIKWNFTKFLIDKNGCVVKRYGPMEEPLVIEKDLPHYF
Glutathione peroxidase 1 (Homo sapiens), sequence (P07203 whole entry, looked up): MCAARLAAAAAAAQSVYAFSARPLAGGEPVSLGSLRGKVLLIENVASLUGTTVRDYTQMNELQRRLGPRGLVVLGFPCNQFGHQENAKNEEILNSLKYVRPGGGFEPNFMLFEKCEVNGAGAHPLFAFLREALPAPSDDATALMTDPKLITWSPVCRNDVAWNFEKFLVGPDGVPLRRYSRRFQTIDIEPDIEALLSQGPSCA

O=C1C[C@@]2(C(=O)N1)C(=O)N(Cc1ccc(Br)cc1F)C(=O)c1cccn12
inactive: Potency [1] | Potency [2] | Potency [3] | Potency [4]

C=C1C[C@]23C[C@H]1CC[C@H]2[C@]1(C)CC[C@H](O)[C@@](C)(C(=O)O)[C@H]1[C@@H]3C(=O)O
inactive: Potency [1] | Potency [2] | Potency [3] | Potency [4] | Potency [5]

OCC(O)C(c1c[nH]c2ccccc12)c1c[nH]c2ccccc12 (stereo not given)
inactive: Potency [1] | Potency [2] | Potency [3]
active: Potency [4] 6.7 µM

CC(C)CC[C@@H](O)[C@](C)(O)[C@H]1CC[C@@]2(O)C3=CC(=O)[C@@H]4C[C@@H](O)[C@@H](O)C[C@]4(C)[C@H]3CC[C@]12C
inactive: Potency [1] | Potency [2] | Potency [3] | Potency [4] | Potency [5]

COc1ccccc1Oc1c(NS(=O)(=O)c2ccc(C)cn2)nc(-c2ccncc2)nc1OC
inactive: Potency [1] | Potency [2] | Potency [3] | Potency [4]

C/C=C/C=C/C(O)=C1/C(=O)[C@]2(C)C(=O)[C@@](C)(O)[C@H]1[C@H]([C@@]1(C)OC(=O)C(C)=C1O)[C@H]2C(=O)CC/C=C/C
active: Potency [4] 4.12 µM
inactive: Potency [1] | Potency [2] | Potency [3] | Potency [5]

C[C@H]1[C@H](C)C[C@@H](C(=O)O)C2CC[C@]3(C)C(=CC[C@@H]4[C@@]5(C)CC[C@H](O)C(C)(C)[C@@H]5CC[C@]43C)[C@@H]21 (stereo not given in full)
inactive: Potency [1] | Potency [2] | Potency [3] | Potency [4] | Potency [5]

O=C(/C=C/c1ccccc1)OC[C@H]1O[C@@H](OC(=O)c2cc(O)c(O)c(O)c2)[C@H](O)[C@@H](O)[C@@H]1O
active: Potency [4] 0.327 µM
inactive: Potency [1] | Potency [2] | Potency [3]

O=C(OC[C@H]1O[C@H](O[C@H]2CO[C@H](CO)[C@@H](O)[C@@H]2O)[C@H](O)[C@@H](O)[C@H]1O)c1ccccc1
inactive: Potency [1] | Potency [2] | Potency [3] | Potency [4] | Potency [5]

CC1(C)CCC[C@]2(C)C1CC=C(CO)[C@H]2CC/C(=C/CO)CO (stereo not given in full)
inactive: Potency [1] | Potency [2] | Potency [3] | Potency [4]

CC(=O)O[C@H]1C[C@@H](O)C(C)(C)C2C[C@@H](OC(C)=O)[C@@]3(C)C4=CCC(C(CO)CC(O)C5OC5(C)C)[C@]4(C)CCC3[C@]21C (stereo not given in full)
inactive: Potency [1] | Potency [2] | Potency [3] | Potency [4] | Potency [5]

CC1OC(O[C@@H]2[C@H](O)[C@@H](OC3OC(CO)C(O)C(O)C3O)[C@H](OC(=O)[C@]34CCC(C)(C)C[C@H]3C3=CCC5[C@@]6(C)CC[C@H](O[C@@H]7O[C@H](C(=O)O)[C@@H](O)[C@H](O[C@@H]8OC[C@@H](O)[C@H](O)[C@H]8O)[C@H]7O[C@@H]7O[C@H](CO)[C@H](O)[C@H](O)[C@H]7O)[C@@](C)(C=O)C6CC[C@@]5(C)[C@]3(C)C[C@H]4O)O[C@@H]2C)C(O)C(O)C1OC1OCC(O)C(O)C1O (stereo not given in full)
inactive: Potency [1] | Potency [2] | activity change, negative = inhibition [3] 1.16% [at 6.45 µM] | activity change, negative = thiol reactive [4] 299% [at 6.41 µM] | activity, negative = inhibition [5] 0% [at 6.45 µM]

Cc1ccc2nc(NC(=O)CSc3nc4c(c(=O)n3-c3ccc(F)cc3)SCC4)sc2c1
inactive: Potency [1] | Potency [2] | Potency [3] | Potency [4] | Potency [5]

COc1cc(O)cc2c1C(=O)OC(C)CCCCCCC2 (stereo not given)
inactive: Potency [1] | Potency [2] | Potency [3]
active: Potency [4] 11.9 µM

C[C@@H]1O[C@@H](O[C@H]2[C@H](O)[C@@H](O[C@@H]3O[C@H](CO)[C@H](O)[C@H](O)[C@H]3O)[C@H](O[C@H]3CC[C@@]4(C)C(CC[C@]5(C)C4CC=C4[C@@H]6CC(C)(C)CC[C@]6(C(=O)O[C@@H]6O[C@H](CO)[C@@H](O)[C@H](O)[C@H]6O)CC[C@]45C)C3(C)C)O[C@@H]2C(=O)O)[C@H](O)[C@H](O)[C@H]1O (stereo not given in full)
inactive: Potency [1] | Potency [2] | outcome [3] inactive [at 11.6 µM] | activity change, negative = thiol reactive [4] 349% [at 11.5 µM]

COc1cc(Cc2cnc(N)nc2N)c(C(C)C)cc1OC
inactive: Potency [1] | Potency [2] | Potency [3] | Potency [4] | Potency [5]

C[C@@H]1O[C@@H](O[C@H]2[C@@H]3C=CO[C@@H](O[C@@H]4O[C@H](CO)[C@@H](O)[C@H](O)[C@H]4O)[C@@H]3[C@@]3(CO)O[C@@H]23)[C@H](OC(=O)/C=C/c2ccc(O)cc2)[C@H](O)[C@H]1O
inactive: Potency [1] | Potency [2] | Potency [3] | Potency [5]
active: Potency [4] 3.54 µM

CC(C)c1ccc2c(c1)[C@H](O)CC1[C@@](C)(C(=O)O)CCC[C@]21C (stereo not given in full)
inactive: Potency [1] | Potency [2] | Potency [3] | Potency [4] | Potency [5]

C=C1[C@@H]2CC[C@@]3(C)[C@H](c4ccoc4)OC(=O)C[C@]13O[C@H]1CC(=O)C(C)(C)[C@H](C(O)C(=O)OC)[C@]12C (stereo not given in full)
inactive: Potency [1] | Potency [2] | Potency [3] | Potency [4]

CCC/C=C1\OC(=O)C2=C1CCC(O)C2O (stereo not given)
inactive: Potency [1] | Potency [2] | Potency [3] | Potency [4]

CC[C@@H]1C(=O)O[C@]23C=C[C@@H]4C(C(=O)OC)=CO[C@H](O[C@@H]12)[C@@H]43
active: Potency [4] 10.6 µM
inactive: Potency [1] | Potency [2] | Potency [3]

CSCC[C@H](NC(=O)[C@H](CO)NC(=O)[C@H](CCC(=O)O)NC(C)=O)C(=O)N[C@H](C=O)CC(=O)O (Ac-ESMD-aldehyde)
inactive: Potency [1] | Potency [2] | activity change, negative = inhibition [3] -5.86% [at 11.6 µM] | activity change, negative = thiol reactive [4] 10.4% [at 11.5 µM] | activity, negative = inhibition [5] 3.03% [at 11.6 µM]
